Test systems include SR leukemia; RPMI-8226 leukemia; OVCAR-8 ovarian; OVCAR-5 ovarian; OVCAR-4 ovarian; SK-OV-3 ovarian; IGROV1 ovarian; OVCAR-3 ovarian; HS 578T breast; NCI/ADR-RES ovarian.
What all share (test): NCI-60 one-dose screen, 48 h (100 = growth as untreated, 0 = no growth, -100 = all killed)
Common to all, as to conditions: 10 µM unless noted

About 83,000 compounds went through this panel and 20% of them were active in at least one assay; those are over-represented in the sample as a whole.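 Cell lines were cultured in 96-well plates, exposed to a single compound concentration, and assessed for percent growth 48 hours later.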 Values without a mark were called inactive. The source made the active and inactive calls. The calls were made as follows: active = growth percent below 10; inactive = the rest.

Regarding `CCOC(=O)CNC1=C(Cl)C(=O)N(Cc2ccc(Cl)cc2)C1=O`, the growth was 105% in the experiment on SR leukemia; 96.6% in the experiment on RPMI-8226 leukemia; 100% with OVCAR-8 ovarian; 96.2% in the experiment on OVCAR-5 ovarian; 101% in the experiment on OVCAR-4 ovarian; 99.6% in the experiment with SK-OV-3 ovarian. Besides, the growth was 97.9% with IGROV1 ovarian, 105% with OVCAR-3 ovarian, 101% with HS 578T breast and 104% with NCI/ADR-RES ovarian.
`COc1cc(/C=N/NC(=O)c2ccc(-n3cc(-c4ccccc4)nn3)cc2)cc(OC)c1OC`: the growth in the experiment on SR leukemia was 55.4%; in the experiment with RPMI-8226 leukemia, 24%; with OVCAR-8 ovarian, 49%; in the experiment with OVCAR-5 ovarian, 105%; with OVCAR-4 ovarian, 45.8%; with SK-OV-3 ovarian it was 73.7%. Further, the growth in the experiment with IGROV1 ovarian is 57%; in the experiment on OVCAR-3 ovarian, 93%; with HS 578T breast, 53.1%; in the experiment on NCI/ADR-RES ovarian, 80.8%.
With `Cn1cc(-c2csc(-c3cn(C)c4ccccc34)n2)c2cnccc21`, the growth with SR leukemia was -0.518% (active); in the experiment on RPMI-8226 leukemia, -18.6% (active); in the experiment on OVCAR-8 ovarian it was 27.4%; in the experiment on OVCAR-5 ovarian, 77.4%; with OVCAR-4 ovarian, 68.1%; with SK-OV-3 ovarian, 105%. Besides, the growth in the experiment with IGROV1 ovarian was 68.5%; with OVCAR-3 ovarian, 43.9%; in the experiment on HS 578T breast, 97.5%; in the experiment on NCI/ADR-RES ovarian, 41.8%.
With `CCOC(=O)C1=C(CCl)N(C)C(=O)NC1c1ccc2c(c1)OCO2` (stereo not given), the growth in the experiment with SR leukemia was 19.8%; in the experiment on RPMI-8226 leukemia, 12.3%; in the experiment on OVCAR-8 ovarian, 44.9%; in the experiment with OVCAR-5 ovarian, 76.9%; in the experiment with OVCAR-4 ovarian, 55.9%; in the experiment with SK-OV-3 ovarian it was 93.7%. The growth in the experiment with IGROV1 ovarian is 74.6%; with OVCAR-3 ovarian it was 25.2%; in the experiment on HS 578T breast, 50%; with NCI/ADR-RES ovarian it was 72%.
Regarding `COc1ccc(Oc2ccc(/C=C/C(=O)c3ccc(OC)c(OC)c3)cc2)cc1`, the growth is 50.9% in the experiment with SR leukemia; 54.7% in the experiment with RPMI-8226 leukemia; 73.8% with OVCAR-8 ovarian; 112% with OVCAR-5 ovarian; 62.8% in the experiment on OVCAR-4 ovarian; 97.3% in the experiment with SK-OV-3 ovarian. Also, the growth in the experiment with IGROV1 ovarian is 85.5%; in the experiment on OVCAR-3 ovarian, 86.7%; in the experiment with HS 578T breast, 88.2%; in the experiment with NCI/ADR-RES ovarian it was 83.4%.
With `Nc1[nH]nc2nc(-c3ccccc3)n3c4ccccc4nc3c12`, the growth with SR leukemia was 92.2%; in the experiment on RPMI-8226 leukemia it was 101%; with OVCAR-8 ovarian, 98.8%; with OVCAR-5 ovarian it was 106%; in the experiment with OVCAR-4 ovarian, 101%; in the experiment with SK-OV-3 ovarian it was 93%. In addition, the growth with IGROV1 ovarian was 77.9%; with OVCAR-3 ovarian, 106%; in the experiment on HS 578T breast, 106%; in the experiment with NCI/ADR-RES ovarian it was 104%.
Consider `CCN(CC)CCn1c2ccc(OC)cc2c2sc3cc(O)ccc3c(=O)c21`, for which the growth was 2.99% (active) in the experiment on SR leukemia; 21.2% in the experiment with RPMI-8226 leukemia; 30.7% in the experiment on OVCAR-8 ovarian; 91% in the experiment with OVCAR-5 ovarian; 50.7% in the experiment on OVCAR-4 ovarian; 52.3% in the experiment with SK-OV-3 ovarian. In addition, the growth in the experiment on IGROV1 ovarian was 26.3%; with OVCAR-3 ovarian, 38.3%; in the experiment with HS 578T breast, 60%; in the experiment with NCI/ADR-RES ovarian, 27.6%.
Consider `COc1cc(-c2ccc[nH]2)[nH]c1/C=C1\N=C(C)C(CC(=O)OCC(C)(C)C)=C1C`, for which the growth is -54.2% (active) with SR leukemia; -49.6% (active) with RPMI-8226 leukemia; -60.8% (active) in the experiment on OVCAR-8 ovarian; -55.1% (active) with OVCAR-5 ovarian; -91.5% (active) with OVCAR-4 ovarian; -57.3% (active) in the experiment on SK-OV-3 ovarian. The growth with IGROV1 ovarian was -43.4% (active); with OVCAR-3 ovarian it was -98% (active); in the experiment with HS 578T breast, -24.8% (active); with NCI/ADR-RES ovarian it was -65.8% (active).
With `O=C1C=C(SCCO)C(=O)c2ccccc21`, the growth was -16.1% (active) with SR leukemia; 12.9% in the experiment with RPMI-8226 leukemia; 28.9% in the experiment with OVCAR-8 ovarian; 87.7% in the experiment on OVCAR-5 ovarian; 39.1% with OVCAR-4 ovarian; 105% in the experiment on SK-OV-3 ovarian. The growth in the experiment with IGROV1 ovarian was 68.6%; with OVCAR-3 ovarian, -3.21% (active); in the experiment on HS 578T breast it was 2.8% (active); in the experiment with NCI/ADR-RES ovarian, 4.12% (active).
`COc1cc(/C=C/c2cc(/C=C/c3ccc(O)c(OC)c3)n(C(=O)Nc3ccc(Cl)cc3)n2)ccc1O`: the growth was 1.52% (active) with SR leukemia; 2.91% (active) in the experiment on RPMI-8226 leukemia; -19.8% (active) in the experiment with OVCAR-8 ovarian; 10.9% in the experiment with OVCAR-5 ovarian; 13.3% in the experiment on OVCAR-4 ovarian; -0.374% (active) in the experiment with SK-OV-3 ovarian. The growth was 9.93% (active) in the experiment with IGROV1 ovarian, -11% (active) in the experiment with OVCAR-3 ovarian, 8.23% (active) in the experiment with HS 578T breast and 17.5% in the experiment on NCI/ADR-RES ovarian.
Take `COC(=O)Cn1c2c(c3c(OC)cccc31)C(=O)c1ccccc1-2`: the growth is 84.8% in the experiment with SR leukemia; 85.3% with RPMI-8226 leukemia; 107% in the experiment on OVCAR-8 ovarian; 81.1% with OVCAR-5 ovarian; 101% in the experiment on OVCAR-4 ovarian; 96.9% with SK-OV-3 ovarian. Besides, the growth with IGROV1 ovarian is 110%; with OVCAR-3 ovarian it was 116%; in the experiment with HS 578T breast, 97.2%; in the experiment on NCI/ADR-RES ovarian, 95.5%.
Consider `O=C(O)c1cn(C2CC2)c2cc(N3CCN(C(=O)N/N=C/c4cccc5ccccc45)CC3)c(F)cc2c1=O`, for which the growth with SR leukemia was 88.5%; in the experiment with RPMI-8226 leukemia, 110%; in the experiment with OVCAR-8 ovarian, 95.3%; with OVCAR-5 ovarian, 110%; in the experiment with OVCAR-4 ovarian, 98.3%; with SK-OV-3 ovarian it was 87%. Also, the growth with IGROV1 ovarian is 94.5%; in the experiment with OVCAR-3 ovarian it was 104%; in the experiment on HS 578T breast, 96.2%; in the experiment on NCI/ADR-RES ovarian, 105%.
Consider `CCN1C2CCC1/C(=C\c1ccccc1)C(=O)/C2=C/c1ccccc1`, for which the growth with SR leukemia was 27.3%; in the experiment with RPMI-8226 leukemia it was 38.2%; in the experiment with OVCAR-8 ovarian, 22.5%; in the experiment on OVCAR-5 ovarian, 88.3%; in the experiment on OVCAR-4 ovarian it was 46.1%; in the experiment on SK-OV-3 ovarian, 78.5%. Moreover, the growth is 49.9% in the experiment on IGROV1 ovarian, 13% in the experiment on OVCAR-3 ovarian, 71.4% with HS 578T breast and 15.1% with NCI/ADR-RES ovarian.
Regarding `O=c1cc(C(F)(F)F)c2cc(-c3cc4ccccc4c(=O)o3)c(O)cc2o1`, the growth in the experiment with SR leukemia was 85.5%; in the experiment with RPMI-8226 leukemia, 17.7%; with OVCAR-8 ovarian, 87%; with OVCAR-5 ovarian, 103%; in the experiment with OVCAR-4 ovarian, 64%; with SK-OV-3 ovarian it was 73.3%. The growth in the experiment on IGROV1 ovarian is 92.6%; in the experiment with OVCAR-3 ovarian, 56.9%; with HS 578T breast it was 79.5%; with NCI/ADR-RES ovarian, 78.9%.

The values above are taken from PubChem BioAssay (NCI).
